The values that follow come from PubChem BioAssay.

Values joined by “and” are separate entries in the source; they are usually repeats but may differ in a detail not shown here. Equal values may be shown once. Active and inactive are the calls of the source.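 How the source made its calls, unless noted: active means thallium flux through the channel raised or lowered by more than 3 SD from vehicle-only wells, actives on both sides; inactive means the rest.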

The nature of experiment [1]: Wnt pathway potentiators raising nuclear beta-catenin – imaging, WNT3A-conditioned medium, mouse C2C12, NPC library, primary screen (AID 1117326; in the data active means nuclear beta-catenin stimulation mostly above about 4.2%, no sharp cut-off; inactive means mostly below about 10%). Particulars: stronger effect = higher value.
Experiment [2] is described as follows: stimulators of insulin release from INS-1E, primary screen, cell-based, 5 mM glucose, NPC library (AID 1117329;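 active means compound raises insulin release from rat beta cells at 5 mM glucose, no numeric limit stated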). The settings on record: rat INS-1E insulin secretion, at 10 µM, stronger effect = higher value.
Experiment [3] can be described thus: growth inhibition of GSK3B-pretreated HCT116 cells – cell-based, CellTiter-Glo, 0.2 to 20 µM (AID 1117336;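 active means compounds lowering colon cancer cell viability after pretreatment blocking the GSK3B kinase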). Particulars: HCT116 viability after GSK3B inhibitor, at 20 µM, stronger effect = higher value.
A short description of experiment [4]: inhibition of endothelial tube formation, primary screen, imaging, VEGF stimulated, CD31 staining, tube area, NPC library (AID 1117340;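 active means compound that reduces growth-factor-driven endothelial tube area in a mixed cell culture, no cutoff stated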). The settings on record: VEGF-stimulated ADSC/ECFC co-culture, at 10 µM, stronger effect = higher value.
The nature of experiment [5]: GLP1 release stimulators, primary, NCI-H716, NPC library (AID 1117341;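 active means compound raises GLP1 secretion from the human gut endocrine cells, with no numeric limit stated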). Particulars: NCI-H716 cells, at 10 µM, stronger effect = higher value.
The nature of experiment [6]: HCT116 colon cancer cell growth inhibition, primary screen, CellTiter-Glo luminescence, NPC library (AID 1117342;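 active means compounds that lower survival of HCT116 colon cancer cells in the luminescence readout, no numeric limit stated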). The settings on record: at 20 µM (top of the series). On the technique in general: In ATP-based viability assays light output follows the ATP content of the culture.
Experiment [7] can be described thus: reduced SW480 viability measured with CellTiter-Glo, NPC library, primary (AID 1117343;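 active means compounds that lower viability of the colon cancer cells in the luminescence readout, with no numeric limit stated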). The settings on record: CellTiter-Glo luminescence; at 20 µM (top of the series).
The nature of experiment [8]: NPC library primary testing for decreased DLD-1 cell viability via CellTiter-Glo (AID 1117346;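 active means compounds that lower survival of DLD-1 colon cancer cells in the luminescence readout, no cutoff given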). Particulars: DLD-1 viability, CellTiter-Glo luminescence; at 20 µM (top of the series).
Experiment [9] deals with 6-phosphogluconate dehydrogenase, decarboxylating (Homo sapiens) (UniProt P52209). Put plainly: inhibition of human phosphogluconate dehydrogenase – biochemical, recombinant enzyme, NADPH absorbance, primary screen (AID 1159550;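 active means at least 20% inhibition of 6-phosphogluconate dehydrogenase activity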). Particulars: recombinant 6PGD, NADPH absorbance 341 nm; at 10 µM; stronger effect = higher value.
A short description of experiment [10]: EMT-state selective cytotoxicity in co-culture – imaging, PC-3E GFP, TEM4-18 mCherry, primary screen (AID 1345086;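 active means compounds killing one labelled cell type while sparing the other, by normalised counts and ratio limits, not self-fluorescent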;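 on all read-outs here: cells exposed to compound for 72 h before imaging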;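 on red/green cell ratio (normalised): normalised mesenchymal count divided by normalised epithelial count so high means epithelial killing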). The settings on record: PC-3E GFP / TEM4-18 mCherry co-culture, imaging cell counts, at 1 µM; for red/green cell ratio (normalised): actives lie on both sides, counts scaled to control wells, 1 = unselective.
Experiment [11] is described as follows: MELAS cybrid and Rieske KO viability enhancers – cell-based, MELAS cybrids, Rieske KO mouse fibroblasts, CellTiter-Glo, primary screen (AID 1508586;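 active means mean z-score across replicates of 1.96 or higher in either the MELAS or the Rieske mutant cell line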;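 further: z relative to plate mean and SD of compound and empty wells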). Particulars: low glucose.
For experiment [12], the target named is NAD(+) hydrolase SARM1 (Homo sapiens) (UniProt Q6SZW1). In words: blocking NAD cleavage by SARM1 SAM-TIR – cell lysate, NAD-Glo luminescence (AID 1508614;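 active means compound whose remaining NAD level is above about 45 nM, limit read from the data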). The settings on record: SAM-TIR HEK293T lysate NADase, at 1 µM, stronger effect = higher value.
The test system of experiment [13] is F380Y. In words: BK channel mutant inhibitors and activators – cell-based, U2OS BacMam, thallium flux, beta subunits, selectivity assay, profiling panel (AID 1259406).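 Further: initial slope of Thallos dye fluorescence rise after thallium is added; log ratio against the mean of 0.3% DMSO vehicle wells on the same plate.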 Particulars: U2OS BacMam BK variants, at 30 µM.
For experiment [14], the system named is F380Y/beta1. Described as above. Particulars: U2OS BacMam BK variants, at 30 µM.
The test system of experiment [15] is F380Y/beta2Delta. The experiment is described as above. The settings on record: U2OS BacMam BK variants, at 30 µM.
For experiment [16], the system named is F380Y/beta4. Described as above. The settings on record: U2OS BacMam BK variants, at 30 µM.
The target of experiment [17] is Calcium-activated potassium channel subunit alpha-1 (Homo sapiens) + Leucine-rich repeat-containing protein 26 (Homo sapiens) (UniProt Q12791+Q2I0M4). The experiment is described as above. The settings on record: U2OS BacMam BK variants, F380Y/Slo1WT/gamma1, at 30 µM.
For experiment [18], the system named is R275C. The description is as above. Particulars: U2OS BacMam BK variants, at 30 µM.
Experiment [19] can be described thus: viability loss with induced miR-34 in A549 – imaging, A549 dox-inducible miR-34, nuclei and caspase counts, primary screen (AID 1347080;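 active means compounds whose cell count with miR-34 switched on is under 0.7 times the count with it off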). Particulars: A549 miR-34 inducible, Hoechst nuclei count, 48 h.
The mark [20] stands for this setting: measured here: epithelial PC-3E GFP cell survival.
The mark [21] stands for this setting: measured here: mesenchymal TEM4-18 mCherry cell survival.
[22] abbreviates: MELAS cybrid survival, CellTiter-Glo 48 h, stronger effect = higher value.
The mark [23] stands for this setting: Rieske KO mouse fibroblast survival, CellTiter-Glo 72 h.

For orientation: inhibition means the change of the read-out against control, counted positive when it falls.

Sequence of Calcium-activated potassium channel subunit alpha-1 (Homo sapiens) + Leucine-rich repeat-containing protein 26 (Homo sapiens) (Q2I0M4 whole entry, looked up, one chain of several): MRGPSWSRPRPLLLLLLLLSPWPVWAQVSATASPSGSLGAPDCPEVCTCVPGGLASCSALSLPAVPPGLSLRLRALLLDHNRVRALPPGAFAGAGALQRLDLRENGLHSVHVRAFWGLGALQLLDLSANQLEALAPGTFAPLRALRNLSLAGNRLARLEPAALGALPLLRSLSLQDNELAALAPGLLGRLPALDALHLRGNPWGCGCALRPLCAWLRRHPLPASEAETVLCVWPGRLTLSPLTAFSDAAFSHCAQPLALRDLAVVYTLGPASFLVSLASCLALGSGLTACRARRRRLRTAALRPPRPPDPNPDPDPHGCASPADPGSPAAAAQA
Sequence of 6-phosphogluconate dehydrogenase, decarboxylating (Homo sapiens) (P52209 whole entry, looked up): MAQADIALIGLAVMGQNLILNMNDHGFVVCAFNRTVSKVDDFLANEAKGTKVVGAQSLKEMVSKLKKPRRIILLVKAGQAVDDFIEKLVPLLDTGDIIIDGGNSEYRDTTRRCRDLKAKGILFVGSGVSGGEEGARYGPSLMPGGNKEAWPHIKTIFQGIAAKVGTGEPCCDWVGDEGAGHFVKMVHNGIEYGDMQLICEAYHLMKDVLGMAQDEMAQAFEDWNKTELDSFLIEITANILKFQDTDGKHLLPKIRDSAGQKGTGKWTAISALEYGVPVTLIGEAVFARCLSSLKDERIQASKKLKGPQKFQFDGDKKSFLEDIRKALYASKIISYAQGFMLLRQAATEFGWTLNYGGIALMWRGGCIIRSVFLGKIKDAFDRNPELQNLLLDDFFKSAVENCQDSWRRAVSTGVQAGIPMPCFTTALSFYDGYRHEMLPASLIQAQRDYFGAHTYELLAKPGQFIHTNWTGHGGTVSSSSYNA
Sequence of NAD(+) hydrolase SARM1 (Homo sapiens) (Q6SZW1 whole entry, looked up): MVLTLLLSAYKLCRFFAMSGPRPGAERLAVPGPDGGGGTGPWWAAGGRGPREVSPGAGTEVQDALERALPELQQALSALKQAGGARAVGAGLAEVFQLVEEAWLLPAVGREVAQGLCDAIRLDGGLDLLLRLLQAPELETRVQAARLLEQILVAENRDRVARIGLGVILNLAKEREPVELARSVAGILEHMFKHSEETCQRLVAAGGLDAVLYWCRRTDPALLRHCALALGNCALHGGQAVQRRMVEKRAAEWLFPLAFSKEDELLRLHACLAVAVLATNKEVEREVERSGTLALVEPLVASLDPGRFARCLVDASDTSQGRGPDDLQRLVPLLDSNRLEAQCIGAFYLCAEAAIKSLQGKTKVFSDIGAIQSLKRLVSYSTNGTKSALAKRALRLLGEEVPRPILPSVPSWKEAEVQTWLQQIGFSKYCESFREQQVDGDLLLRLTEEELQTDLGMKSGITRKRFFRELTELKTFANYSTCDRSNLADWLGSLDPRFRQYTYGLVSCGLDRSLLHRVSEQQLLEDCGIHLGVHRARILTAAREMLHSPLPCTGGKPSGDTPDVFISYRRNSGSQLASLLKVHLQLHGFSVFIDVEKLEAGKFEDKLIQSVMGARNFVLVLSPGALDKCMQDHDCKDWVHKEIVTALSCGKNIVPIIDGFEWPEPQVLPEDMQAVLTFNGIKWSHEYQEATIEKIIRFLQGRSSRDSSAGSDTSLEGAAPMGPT

`NC(=O)N1c2ccccc2CC(=O)c2ccccc21`: the nuclear beta-catenin stimulation in experiment [1] (at 10 µM) was 5.2% (inactive); in experiment [1] (stimulation, at 2 µM), 1.3%. The insulin secretion stimulation in experiment [2] is -0.8% (inactive). Moreover, the viability decrease in [3] was -2.9% (inactive). Further, in experiment [4], the tube area decrease is 0.9% (inactive). Moreover, the GLP1 secretion stimulation in experiment [5] was 0% (inactive). Further, the inhibition of viability in experiment [6] is 14.9% (inactive). Also, the viability decrease (inhibition) in [7] is 5.4% (inactive); in [8], 15.6% (inactive). Further, in experiment [9], the inhibition is 8.8% (inactive). In addition, the red/green cell ratio (normalised) in experiment [10] is 1.05 (inactive). For the same molecule, the normalised cell number in [10] (setting [20]) turned out to be 1.04; in experiment [10] (setting [21]), 1.09. Further, the z-score in experiment [11] (setting [22]) was -0.278 (inactive) and 0.355 (inactive) and 0.309 (inactive); in [11] (setting [23]), -1.12 and 0.011 and -0.438. Further, in experiment [12], the remaining NAD is 10 nM (inactive). In addition, the log fold change Tl+ flux in [13] is -0.0346 (inactive); in [14] it was -0.0277 (inactive); in experiment [15], -0.0162 (inactive); in [16] it was -0.0339 (inactive); in experiment [17] it was 0.0743 (inactive); in experiment [18] it was -0.0757 (inactive).
Consider `Clc1ccc2c(c1)C(N1CCNCC1)=Nc1ccccc1O2`, for which the nuclear beta-catenin stimulation is 0.3% (inactive) in [1] (at 10 µM) and -0.6% in experiment [1] (stimulation, at 2 µM). Besides, the insulin secretion stimulation in experiment [2] was 16.5% (inactive). Besides, the viability decrease in [3] was 46.2% (inactive). The tube area decrease in experiment [4] is -3.9% (inactive). Besides, the GLP1 secretion stimulation in experiment [5] is 15.3% (inactive). The inhibition of viability in experiment [6] was 57.3% (active). Moreover, the viability decrease (inhibition) in experiment [7] was 90% (active); in [8] it was 19.2% (inactive). Besides, the inhibition in experiment [9] was -21.3% (inactive). The red/green cell ratio (normalised) in experiment [10] was 1.17 (inactive). The normalised cell number came out at 0.23 in [10] (setting [20]) and 0.27 in experiment [10] (setting [21]). Moreover, the z-score was -0.224 (inactive) and 0.465 (inactive) in [11] (setting [22]); 0.449 and -0.479 in experiment [11] (setting [23]). In addition, in experiment [12], the remaining NAD is 10 nM (inactive). The log fold change Tl+ flux is 0.111 (active) in experiment [13]; 0.0215 (inactive) in experiment [14]; 0.148 (active) in [15]; 0.0652 (inactive) in [16]; -0.0105 (inactive) in experiment [17]; 0.021 (inactive) in [18].
For the molecule `COC1=CC(=O)C[C@@H](C)[C@]12Oc1c(Cl)c(OC)cc(OC)c1C2=O`, the nuclear beta-catenin stimulation is 1.9% (inactive) in experiment [1] (at 10 µM) and 0.3% in [1] (stimulation, at 2 µM). In [2], the insulin secretion stimulation is 6.2% (inactive). Also, in experiment [3], the viability decrease is 38.4% (inactive). Also, in experiment [4], the tube area decrease was 24.2% (inactive). The GLP1 secretion stimulation in [5] was 0.1% (inactive). Besides, the inhibition of viability in experiment [6] is 43.7% (inactive). Moreover, the results for the viability decrease (inhibition) in experiment [7] and in experiment [8] were 64.1% (active) and 20% (inactive), respectively. The inhibition in experiment [9] was 1.41% (inactive). Moreover, the red/green cell ratio (normalised) in [10] was 0.76 (inactive). Further, the normalised cell number is 1.41 in experiment [10] (setting [20]) and 1.07 in experiment [10] (setting [21]). For the same molecule, the fold change in experiment [19] (stronger effect = lower value, cell number ratio, induced over uninduced) is 1.07 (inactive) and 0.956 (inactive) and 0.943 (inactive); in [19] (measured here: relative caspase fold change +Dox/-Dox) it was 2.5 and 0.98 and 2.02. The cell count is 6100 and 6900 and 8710 in [19] (measured here: total cells with miR-34 induction, stronger effect = lower value); 5720 and 7210 and 9240 in experiment [19] (measured here: total cells without miR-34 induction). Moreover, the z-score in experiment [11] (setting [22]) is 1.78 (inactive); in experiment [11] (setting [23]), 0.726. In addition, in experiment [12], the remaining NAD is 10 nM (inactive). For the same molecule, the log fold change Tl+ flux in [13] is 0.00739 (inactive); in experiment [14] it was -0.046 (inactive); in experiment [15], 0.0194 (inactive); in experiment [16], -0.0398 (inactive); in experiment [17] it was -0.0624 (inactive); in [18], -0.0442 (inactive).
